Results published in PubChem BioAssay AID1063 (University of Pittsburgh Molecular Library Screening Center, 2008).
Screen size: about 200,000 compounds; about 18,000 (9%) were called active. The sample as a whole holds a higher share of actives than the screen did. Unmarked numbers belong to inactive results. Cut-off read from the data, not from the text of the source: active = inhibition above about 50%; inactive = the rest.

test: antileishmanial activity against promastigotes – primary screen (AID 1063); settings: Leishmania major promastigotes, resazurin fluorescence viability; at 10 µM; hits give high values;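 note: promastigotes grown with compound for 44 hours at 28 °C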

Compared with `CC(C)CNC(=O)C(=O)NCc1ccccc1`, `CC(=O)c1cccc(NC(=O)[C@@H](NC(N)=O)C(C)C)c1` is higher in inhibition: -6.83% for the first, 6.23% for the second.

First: O=C(COC(=O)c1ccc(O)cc1)Nc1nccs1
Second: COC(=O)c1nc(NC(=O)c2ccc(F)cc2)n[nH]1
The inhibition of the first is higher: 3.69% for the first, -2.13% for the second.

First: C/C(=N\NC(=O)C(N)=O)c1ccc2c(c1)OCCO2
Second: COc1ccc(-c2nnc(SCC(=O)c3ccc4c(c3)OCCO4)o2)cc1
The inhibition of the first is higher: -3.07% for the first, -4.95% for the second.

First: COc1cccc(NC(=O)C(C)Oc2ccccc2)c1 (stereo not given)
Second: CC(Oc1ccccc1)C(=O)NN1Cc2ccccc2C1=N (stereo not given)
The inhibition of the first is lower: -5.27% for the first, -3.38% for the second.

Going from `Nc1c(C(=O)O)cnn1-c1ccccc1` to `CC(=O)N1N=C(c2ccccc2)OC1c1cccnc1` (stereo not given), the inhibition falls from -2.24% to -2.61%.

Compared with `CCN1CCN(C(=O)C2(NC(=O)Nc3cccc(F)c3)CCCCC2)CC1`, `O=C(CN1CCN(C(=O)c2cccc(F)c2)CC1)Nc1ccccc1F` is lower in inhibition: 29.9% for the first, -5.19% for the second.

First: O=C(CCN1CCN(c2ccccc2)CC1)NNC(=S)Nc1ccccc1
Second: O=C(Nc1ccc(N2CCN(C(=O)C3CC3)CC2)cc1)c1cccs1
The inhibition of the first is lower: -9.65% for the first, -2.42% for the second.

Going from `COc1ccccc1CC(=O)Nc1ccc(F)cc1F` to `O=C(CCN1C(=O)c2ccncc2C1=O)Nc1cc(F)ccc1F`, the inhibition falls from -6.42% to -6.67%.

First: O=C(CCN1C(=O)c2ccccc2C1=O)Nc1ccncc1
Second: Cn1c(CCC(=O)Nc2ccccc2F)nnc1SCC(=O)Nc1ccccc1Cl
The inhibition of the first is lower: -8.03% for the first, 2.13% for the second.

Going from `CCC(C)N(C(=O)COC(=O)C1C(C(=O)OC)=C(C)NC(C)=C1C(=O)OC)C1CCS(=O)(=O)C1` (stereo not given) to `CCOCCCN(C(=O)Cn1nnc(-c2ccc(OC)c(OC)c2)n1)C(CC)C(=O)NC1CCCC1` (stereo not given), the inhibition rises from -3.21% to -1.34%.

Compared with `CCCOCC(O)CC(CC)C(=O)NNC(=S)Nc1ccccc1` (stereo not given), `Cc1ccccc1NC(=S)NNC(=O)c1cccc(Br)c1` is higher in inhibition: -2.02% for the first, -0.99% for the second.

First: CCCCOc1ccc(N(CC(=O)NC(C)C)C(=O)CCC(=O)Nc2ccccn2)cc1
Second: C=CCn1c(CCNC(=O)c2ccccc2F)nnc1SCC(=O)Nc1ccc(OC)cc1
The inhibition of the first is lower: 0.57% for the first, 3.89% for the second.

Compared with `S=c1nc(C23CC4CC(CC(C4)C2)C3)nc2sccn12`, `O=C(Nc1cccc(F)c1)N1C2CCC1CC(O)(c1cccnc1)C2` (stereo not given) is higher in inhibition: -2.7% for the first, 4.96% for the second.

Going from `COc1cccc(C(=O)Oc2cc(C)[nH]c(=O)c2[N+](=O)[O-])c1` to `COCCn1c(=O)[nH]c(=O)c2cc(C(=O)c3cc(OC)ccc3O)cnc21`, the inhibition falls from 5.78% to 0.78%.

Going from `CC1CCCCN1S(=O)(=O)c1ccc(S(=O)(=O)N(CC(=O)Nc2ccccc2)Cc2cccs2)cc1` (stereo not given) to `COc1ccccc1N(C)S(=O)(=O)c1ccc(C(=O)N2CCC(C(N)=O)CC2)cc1`, the inhibition rises from -0.93% to 3.34%.

Going from `CC1CCCN(S(=O)(=O)c2ccc(C(=O)Nc3nnc(-c4ccncc4)o3)cc2)C1` (stereo not given) to `COc1cccc(C(=O)Nc2ccc(N3CCCC3)cc2)c1`, the inhibition falls from 12.2% to 9.5%.

Going from `Cc1nccc(-c2ccc(-n3c(C)ccc3C)cc2)n1` to `CCOc1ccc2c(c1)C(c1ccc(C)cc1)=NNC(c1ccc(C)cc1)=N2`, the inhibition falls from 41.6% to 17.4%.

First: CC(C)c1nc(-c2ccccn2)no1
Second: COc1ccc(O)c(C(=O)c2cnc3onc(C(C)C)c3c2)c1
The inhibition of the first is lower: -3.52% for the first, -0.73% for the second.

Compared with `C/C(Cn1nnc2ccccc21)=N\OC(=O)c1cc(F)c(F)cc1Cl`, `Fc1ccccc1Cc1ccc(Cl)nn1` is lower in inhibition: 2.7% for the first, -4.31% for the second.

Going from `CCN(CCn1cccn1)Cc1nc(-c2ccc(C(=O)OC)cc2)no1` to `Cc1ccc(NC(=S)N(CCCN2CCC(C)CC2)Cc2ccco2)cc1`, the inhibition rises from 5.81% to 37.4%.

Compared with `O=C1CC(c2c(F)cccc2Cl)C(n2cncn2)C(O)=C1C1NCCc2ccccc21` (stereo not given), `O=C1NC(=O)C2C1C(c1ccc([N+](=O)[O-])cc1)=NN2Cc1ccccc1` (stereo not given) is higher in inhibition: -6.44% for the first, -2.02% for the second.

First: COc1cc2c(cc1O)[C@H](Cc1ccc(Oc3cc(C[C@@H]4NCCc5cc(OC)c(O)cc54)ccc3O)cc1)NCC2
Second: COc1ccc(OC)c(NC(=S)N2CCc3ccccc3C2)c1
The inhibition of the first is lower: 2.59% for the first, 5.86% for the second.

Going from `COCCn1nnnc1C(c1cc2ccc(OC)cc2[nH]c1=O)N1CCc2ccccc2C1` (stereo not given) to `COc1cccc(NC(=O)CN(C)CC(=O)Nc2ccc3c(c2)CCC3)c1`, the inhibition falls from 5.04% to 2.96%.

Compared with `COc1ccc(Cc2nnc(NC(=O)c3cc(OC)c(OC)c(OC)c3)s2)cc1OC`, `Cc1ccc(C(=O)Nc2sc(Cc3ccc4c(c3)OCO4)c(C)c2C(N)=O)cc1` is lower in inhibition: -2.97% for the first, -6.82% for the second.

Compared with `NC(=O)C1CCN(Cc2nc3c(Br)cc(Br)cc3c(=O)[nH]2)CC1`, `CC(=O)N/N=C(\C)c1ccc(Br)cc1Br` is higher in inhibition: -13% for the first, -4.52% for the second.

First: COCCNC(=O)/C(C#N)=C/c1nc(N(C)C)n(-c2ccc(F)cc2)c1Cl
Second: COc1cccc(OC)c1C(=O)Nc1ccc(N2CCCCC2)cc1
The inhibition of the first is higher: 10.3% for the first, -1.53% for the second.

Going from `COc1ccc(-c2nnc(SC(C)C#N)o2)cc1` (stereo not given) to `COc1ccc(Nc2nc(Cl)nc(NCc3ccco3)n2)cc1`, the inhibition rises from -3.1% to 0.84%.

First: CC(/C=N/NC(=O)c1ccncc1)=C\c1ccco1
Second: Cc1cc(C(=O)N/N=C/c2ccccc2[N+](=O)[O-])c(C)o1
The inhibition of the first is higher: -2.49% for the first, -4.59% for the second.

Compared with `Nc1nc(-c2sc3nc4c(cc3c2N)CCCC4)nc(N2CCOCC2)n1`, `S=C(Nc1ccc2c(c1)OCO2)N1CCCC1` is lower in inhibition: 47% for the first, -4.06% for the second.

First: CNC(=O)c1[nH]cnc1C(=O)N[C@@H](CC(C)C)C(=O)OC(C)(C)C
Second: CC(C)C(=O)OCC(=O)Nc1ccc2c(c1)CCC2
The inhibition of the first is higher: -2.24% for the first, -3.35% for the second.

Going from `CC(C)(C)c1ccc(/C=C2\SC(=O)N=C2N)cc1` to `CN1/C(=C\C(=O)c2oc3ccccc3c2N)C(C)(C)c2ccccc21`, the inhibition falls from 33.6% to 5.73%.

First: Cc1ccc(/C([O-])=C(/C(=S)NCc2ccco2)[n+]2ccccc2)cc1[N+](=O)[O-]
Second: Cc1ccc(NC(=S)N(CCN2CCCCC2)Cc2ccco2)cc1C
The inhibition of the first is lower: -2.58% for the first, 13.2% for the second.

Going from `Cc1ccc(C(=O)OCC(=O)NCc2ccc3c(c2)OCO3)s1` to `O=C(COC(=O)Cn1cnc2ccccc2c1=O)NCc1ccccc1Cl`, the inhibition rises from -5.96% to 1.11%.

Compared with `COc1ccc(-n2cnc3cc(C(=O)NC4CCCC4)ccc32)cc1`, `O=C(CO/N=C/c1ccccc1OC(F)F)NC1CCCC1` is higher in inhibition: 1.49% for the first, 9.48% for the second.

First: CCN(CC)C(=O)C(=O)Nc1cccc(Br)c1
Second: CCN1CCN(C(=O)c2ccccc2N(C)S(=O)(=O)c2ccc(C)cc2)CC1
The inhibition of the first is lower: -4.3% for the first, -0.79% for the second.

Going from `C=CCC1(CC=C)CCCN1C(=O)CC1C(=O)NCCN1Cc1ccccc1OC` (stereo not given) to `CSc1ccc(/C=N/N2CCN(Cc3ccccc3Cl)CC2)cc1`, the inhibition falls from 2.2% to -7.46%.

Going from `CCCCSc1nc2ccccc2[nH]1` to `CC(C)Nc1nnc(SCC(=O)/C=C2\N(C)c3ccccc3C2(C)C)s1`, the inhibition rises from -4.2% to 2.98%.

First: NS(=O)(=O)c1ccc(N2C(=O)C3C4CC(C(Br)C4Br)C3C2=O)cc1 (stereo not given)
Second: Cc1ccc(S(=O)(=O)NCCc2nnc3ccc(SCc4cccnc4)nn23)cc1
The inhibition of the first is higher: -1.02% for the first, -6.61% for the second.

`Cn1cccc1C(C#N)c1ccccc1C#N` (stereo not given) showed an inhibition of 4.16%.

In the case of `COc1ccc(NC(C(=O)Nc2cccc(C(C)=O)c2)c2ccccc2)cc1` (stereo not given), the inhibition is reported as 94.4% (active).
In the case of `O=C(CCN1C(=O)c2ccccc2C1=O)Nc1cccc(F)c1`, the inhibition is reported as 89.8% (active).
In the case of `O=C(CN1CCN(C/C=C/c2ccccc2)CC1)Nc1ccc(F)cc1F`, the inhibition is reported as 77.3% (active).
In the case of `O=C(CCN1CCN(C/C=C/c2ccccc2)CC1)Nc1cccc(F)c1`, the inhibition is reported as 90.8% (active).
In the case of `CC1CCCCN1S(=O)(=O)c1ccc(C(=O)Nc2nnc(-c3cccs3)o2)cc1` (stereo not given), the inhibition is reported as 99.6% (active).
In the case of `c1ccc(-c2nccc(-c3ccc(-n4cnc5ccccc54)cc3)n2)nc1`, the inhibition is reported as 101% (active).
With `CC[C@H]1CN2CCc3cc(OC)c(OC)cc3[C@@H]2C[C@@H]1C[C@H]1NCCc2cc(OC)c(OC)cc21` the inhibition was 100% (active).
For `COc1ccc(OC)c(C(c2nnnn2C(C)(C)C)N2CCc3ccccc3C2)c1` (stereo not given), the inhibition was 88.9% (active).
With `COc1ccc(-c2nnc(SC(=O)N3c4ccccc4Sc4ccccc43)o2)cc1` the inhibition was 84.1% (active).
In the case of `CCc1ccc2c(c1)C(c1ccc([N+](=O)[O-])cc1)=NNC(c1ccccc1)=N2`, the inhibition is reported as 60.2% (active).
For `CC(=O)NCCC(=O)Nc1nc(C)c(Cc2ccc3c(c2)OCO3)s1`, the inhibition was 55.9% (active).
With `COc1ccc(-n2cnc3cc(NCc4ccco4)ccc32)cc1` the inhibition was 90.2% (active).
For `CC1CC(C)CN(CCC(=O)Nc2ccc3c(c2)CCC3)C1` (stereo not given), the inhibition was 65.4% (active).
In the case of `Cc1ccccc1C(=O)Nc1ccc(N2CCCCCC2)cc1`, the inhibition is reported as 89.4% (active).
With `Cc1ccc(NC(=S)N(Cc2ccco2)C(C)c2cccs2)cc1` (stereo not given) the inhibition was 51.8% (active).
In the case of `CN1/C(=C\C(=O)c2cccnc2Cl)C(C)(C)c2ccccc21`, the inhibition is reported as 55.5% (active).
With `COc1ccc(O)c(C(=O)c2cnc3c(c2)c(-c2ccc(F)cc2)c(C#N)c(=O)n3C)c1` the inhibition was 52.4% (active).
For `CCOC(=O)C1CCN(C(=O)c2ccccc2N(C)S(=O)(=O)c2ccccc2)CC1`, the inhibition was 53.4% (active).
